# Gal4-VP16 FLuc – counter-screen for ROR gamma inhibitors: Gal4-VP16 reporter; Drosophila S2 Gal4-VP16 UAS-luciferase, luminescence, 20 h; Potency, µM (top dose mostly 53.6 µM), without a hit: at the highest dose activity, negative = inhibition, hits mostly inhibitors; 3.5% of 310,000 active;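 further: Gal4-VP16 expression switched on by copper sulfate through the metallothionein promoter; potency means the concentration at half of the fitted maximal effect; nearly all actives have a fitted effect of over 50% in size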
# Six1-Eya2 inh – inhibitors of human Six1/Eya2 interaction | Q15475+O00167 | AlphaScreen GST-Six1/His-Eya2 binding, biochemical; active compounds read low | activity change, % (no concentration beside the values) | 0.56% of 360,000 active; in the data active means activity change below about -65%; inconclusive means mostly about -30% to -63%
#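 Homogeneous AlphaScreen proximity assay pairing GST-Six1 with His-tagged Eya2 (added as 5X mix: 250 nM and 500 nM) in 50 mM Tris pH 8.0, 300 mM NaCl, 1 mM TCEP. Glutathione donor and nickel acceptor beads; 1 h, 37 °C, dark.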
# CtBP-E1A blk – inhibitors of CtBP/E1A interaction; activity change, % (no concentration beside the values); 0.49% of 340,000 active; AlphaScreen GST-E1A/His-CtBP binding, 1536-well; active compounds read low; AID 651724; in the data active means activity change below about -65%; inconclusive means mostly about -30% to -63%
#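 Protein mix (5X: 125 nM each GST-E1A, His-CtBP) was incubated with pinned compound 2 h at 37 deg C in dark, in 50 mM Tris pH 8.0 buffer with 300 mM NaCl. Glutathione donor and nickel acceptor beads followed; AlphaScreen signal read after 1 h.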
# RORg inh – inhibitors of mouse ROR gamma transcriptional activity; Drosophila S2 Gal4-RORgamma UAS-luciferase reporter, 20 h; P51450; 5.4% of 310,000 active; Potency, µM (titrated, usually from 53.6 µM), for inactives: at the top dose activity change, negative = inhibition, usual class: inhibitors; further: potency means the concentration at half of the fitted maximal effect; nearly all actives have a fitted effect of over 60% in size
# Target sequence (P51450 whole entry, looked up, the tested form may be a part): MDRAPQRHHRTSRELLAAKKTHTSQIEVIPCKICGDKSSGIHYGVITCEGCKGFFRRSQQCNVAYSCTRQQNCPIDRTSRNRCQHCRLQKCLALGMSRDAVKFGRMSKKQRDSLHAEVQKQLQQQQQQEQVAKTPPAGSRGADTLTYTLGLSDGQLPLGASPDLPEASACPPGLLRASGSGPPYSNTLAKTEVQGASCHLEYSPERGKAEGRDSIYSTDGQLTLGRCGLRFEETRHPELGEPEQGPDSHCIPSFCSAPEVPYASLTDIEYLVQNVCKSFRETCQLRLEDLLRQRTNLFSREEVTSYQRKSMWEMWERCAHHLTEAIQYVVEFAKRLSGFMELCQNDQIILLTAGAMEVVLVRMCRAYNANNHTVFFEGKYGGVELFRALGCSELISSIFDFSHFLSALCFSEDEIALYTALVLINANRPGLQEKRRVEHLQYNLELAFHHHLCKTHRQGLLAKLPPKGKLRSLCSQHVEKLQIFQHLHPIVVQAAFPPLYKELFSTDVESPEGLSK
#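 A Gal4/UAS one-hybrid system in insect cells: metallothionein-promoter Gal4–ROR gamma fusion plus Photinus luciferase reporter. Copper sulfate 700 uM final, 20 hr ambient incubation, luminescent detection after 10 min with reagent.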
# PKM2 act – PKM2 (human) enzyme activation. P14618. purified PKM2, Kinase-Glo ATP luminescence, activation; response scale: 0% is enzyme alone, no compound. Potency, µM (titrated, usually from 57.5 µM), for inactives: at the highest dose activation, actives largely listed as activators. 0.34% of 260,000 active. AID 1631; further: potency means the concentration at half of the fitted maximal effect; nearly all actives have a fitted effect of over 55% in size
#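 ATP formation by purified human PK-M2, quantified via coupled luciferase luminescence after 1 h at room temperature with 0.1 mM ADP and 0.5 mM PEP final.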
# Starred values were filed as active, the others as inactive; ? = inconclusive; nt = no result shown; [ ] = another dose, or the depositor's remark. This is a sample that favours compounds with a hit; in the whole collection about 5.6% have one here. Unless noted, the call rests on the fitted dose curve; in most records, active means well fitted curve in the direction sought with a large enough effect; inconclusive means small, poorly fitted or top-dose-only effect, or another doubt; inactive means no such curve, though single readings can be large; an effect the other way counts as inactive or inconclusive. On the % scale 0 is the no-effect control and ±100 the full control effect.
SMILES,Gal4-VP16 FLuc,Six1-Eya2 inh,CtBP-E1A blk,RORg inh,PKM2 act
O=C(NC(=S)NNC(=O)c1ccco1)c1ccc(F)cc1,?,-12,nt,11µM*,nt
O=C(/C=C/c1ccc(O)cc1)c1ccc(NC2=C(N3CCCCC3)C(=O)c3ccccc3C2=O)cc1,?,-11,11,0.32µM*,22%
O=C1C(Nc2cccc(O)c2)=C(N2CCCCC2)C(=O)c2ccccc21,?,-71*,6,-37%,1%
COc1ccc(-c2cn3cc(C)ccc3n2)cc1F,4µM*,-5,-4,2µM*,-14%
Cc1onc(-c2ccccc2)c1C(=O)Nc1nnc(-c2ccncc2)s1,2%,3,13,7%,4%
Nc1ccc(S(=O)(=O)NCc2ccccn2)cc1,6%,7,7,0%,nt
COc1ccc(/C=C/C(=O)NC(=S)NCC2CCCO2)cc1 (stereo not drawn),-3%,1,-2,1µM*,4%
Cc1cc(C)nc(Nc2nc(C)c3cc4c(cc3n2)OCO4)n1,7.1µM*,2,-6,7.1µM*,8%
O=C1C(=Cc2ccco2)CCC1=Cc1ccco1,nt,-83*,-1,nt,nt
Oc1cc(OCc2ccccc2)ccc1-c1[nH]ncc1-c1ccccc1,?,-6,-4,10µM*,-3%
CCN1CCc2nc(NC(=O)c3ccccc3)sc2C1,11µM*,1,-18,14µM*,1%
Cc1cccc(C(=O)NNC(=O)/C=C/C(=O)O)c1,-10%,0,nt,14µM*,4%
Cc1ccnc(NC(=O)/C=C/c2ccccc2[N+](=O)[O-])c1,-12%,nt,nt,-27%,-7%
CC1CN(c2ccc([N+](=O)[O-])c(NCCOc3ccccc3)c2)CC(C)N1 (stereo not drawn),0%,-18,-23,-12%,-5%[11.5 µM]
CNc1cc(C(F)(F)F)nc(-c2ccccn2)n1,13µM*,-2,-3,0.71µM*,3%
CN(C)NC(=S)Nc1ccc(S(=O)(=O)N2CCCCC2)cc1,5.6µM*,4,-12,2.8µM*,-1%
Nc1cc2[nH]c(=O)c3ccccc3c2cc1[N+](=O)[O-],nt,-72*,-72*,nt,nt
CC(C)c1ccccc1NC(=O)COC(=O)CCN1C(=O)/C(=C\C=C\c2ccccc2)SC1=S,4µM*,-4,0,2.5µM*,6%
COc1ccc(C)cc1NC(=O)NNC(=O)C(C)Oc1ccc([N+](=O)[O-])cc1 (stereo not drawn),11%,0,-3,-12%,-2%
O=C(CCN1CCc2ccccc2C(c2ccccc2)C1)c1ccc2c(c1)OCCO2 (stereo not drawn),3.5µM*,-20,-15,4.5µM*,0%
COc1cccc(/C=N/NC(=O)c2cnccn2)c1O,2.5µM*,-92*,-65*,2.2µM*,-23%
CC1(C(=O)O)CCCN1C(=O)c1cccc(OC(F)(F)F)c1 (stereo not drawn),nt,5,12,nt,nt
O=C(Nc1nc2c(s1)CCCC2)c1ccc(N2C(=O)CCC2=O)cc1,15%,-11,4,?,-20%
COc1ccccc1C(=O)Nc1nc2ccccc2s1,1µM*,4,-2,0.63µM*,-36%
O=C(C[C@H]1CC[C@H]2[C@@H](COC[C@@H](O)CN2S(=O)(=O)c2ccccc2)O1)N[C@@H]1CCN(Cc2ccccc2)C1,nt,22,6,nt,nt
SMILES,Gal4-VP16 FLuc,Six1-Eya2 inh,CtBP-E1A blk,RORg inh,PKM2 act
CC(C)C(=O)Nc1ccc(N2CCCC2)c(Cl)c1,-1%,-10,10,-32%,0%
CC1CN(C(=S)NC(=O)c2ccc(Cl)cc2)CC(C)O1 (stereo not drawn),0.79µM*,1,-5,1.6µM*,-10%
S=c1[nH]nc(COc2ccccc2)n1-c1ccc(Cl)cc1,nt,-13,-17,nt,nt
COc1ccc(-c2nc3cc(C)ccn3c2NCc2ccc3c(c2)OCO3)cc1,?,-12,nt,7.1µM*,0%
CC(C)Cn1c(-c2ccc(Br)o2)n[nH]c1=S,?,1,7,6.3µM*,-2%
CCOC(=O)c1c(-c2ccccc2Cl)csc1NC(=O)c1cc(S(=O)(=O)N2CCOCC2)ccc1C,-5%,-7,-13,29%,-2%
CCCOc1ccc(C(=O)Nc2ccc(NC(=O)c3cccs3)cc2)cc1,-7%,3,-2,6%,nt
COC1=C(Nc2ccc(C)cc2)C(=O)c2ccccc2C1=O,-8%,-86*,-90*,10%,-8%
COc1ccc(C)cc1NC(=O)C(NC(=O)c1cc(OC)c(OC)c(OC)c1)C(C)C (stereo not drawn),-13%,10,-15,-23%,0%
CCOc1ccc(NC(=S)N(Cc2ccc(Cl)cc2)Cc2ccco2)cc1,?,-5,-2,13µM*,-5%
COc1ccc(NC(=S)NCCCN2CCCC2)cc1,6%,-3,12,13%,-2%
COc1ccc(C(=O)NNC(=S)NC(=O)c2cc(-c3ccccc3)nc3ccccc23)cc1,?,-2,-8,10µM*,1%
C=CCOC(=O)/C=C/C(=O)NC(N)=O,?,0,nt,20µM*,-11%
O=C(CCc1nc2ccccc2c(=O)[nH]1)NCc1ccco1,12%,10,-14,2%,-2%
CC(C)(C)c1ccc(S(=O)(=O)N2CCCCC2C(=O)NCc2ccccn2)cc1 (stereo not drawn),2.5µM*,-5,-5,?,?
CCn1c(=O)c([N+](=O)[O-])c(N2CCN(Cc3ccc4c(c3)OCO4)CC2)c2ccccc21,-24%,7,-5,?,-1%
O=C(Cc1csc(Nc2nc(=S)[nH]c3ccccc23)n1)N1CCN(c2cccc(Cl)c2)CC1,5µM*,?,-14,1µM*,0%
CCn1c(C)nc2cc(C(=O)N3N=C(CCOC)CC3(O)C(F)(F)F)ccc21 (stereo not drawn),35µM*,-1,2,?,4%
COc1ccc(Nc2nccc(N(C)C)c2C#N)cc1,2%,-2,12,27%,-5%
COc1cc(C(=O)Oc2ccc3c(c2)OCC3=O)cc(OC)c1OC,-13%,-21,-9,?,-3%
Oc1ccc(/C=N/Nc2ccc(Cl)nn2)c(O)c1O,-3%,-95*,nt,-25%,nt
COc1ccc(NC(=O)c2cc3ccccc3cc2OC)cc1,0%,15,0,?,0%
COCCSc1nnc(NC(=O)CCS(=O)(=O)c2ccccc2)s1,-6%,11,1,0%,nt
COc1cc(SC)ccc1C(=O)Nc1ccc(Br)cn1,7.9µM*,3,nt,2µM*,-12%

# Source: PubChem (National Center for Advancing Translational Sciences (NCATS))
